According to the supplement of paper PMC11732987, “Enantioselective OTUD7B fragment discovery through chemoproteomics screening and high-throughput optimisation” (Communications Chemistry, 2025):

Experiments:
Experiment in all cases: log2 ratio of Biotin-Ahx-Ub-VS probe labelling (fragment/DMSO); higher = less target engagement (more negative = stronger competition), active = hit call of the paper (q ≤ 0.05, log2 ratio ≤ -1)
Conditions in all cases: compound concentration: 200 uM; treatment time: 3 h
USP19 = target: T1, USP19 (UniProt O94966)
T1 sequence (whole entry): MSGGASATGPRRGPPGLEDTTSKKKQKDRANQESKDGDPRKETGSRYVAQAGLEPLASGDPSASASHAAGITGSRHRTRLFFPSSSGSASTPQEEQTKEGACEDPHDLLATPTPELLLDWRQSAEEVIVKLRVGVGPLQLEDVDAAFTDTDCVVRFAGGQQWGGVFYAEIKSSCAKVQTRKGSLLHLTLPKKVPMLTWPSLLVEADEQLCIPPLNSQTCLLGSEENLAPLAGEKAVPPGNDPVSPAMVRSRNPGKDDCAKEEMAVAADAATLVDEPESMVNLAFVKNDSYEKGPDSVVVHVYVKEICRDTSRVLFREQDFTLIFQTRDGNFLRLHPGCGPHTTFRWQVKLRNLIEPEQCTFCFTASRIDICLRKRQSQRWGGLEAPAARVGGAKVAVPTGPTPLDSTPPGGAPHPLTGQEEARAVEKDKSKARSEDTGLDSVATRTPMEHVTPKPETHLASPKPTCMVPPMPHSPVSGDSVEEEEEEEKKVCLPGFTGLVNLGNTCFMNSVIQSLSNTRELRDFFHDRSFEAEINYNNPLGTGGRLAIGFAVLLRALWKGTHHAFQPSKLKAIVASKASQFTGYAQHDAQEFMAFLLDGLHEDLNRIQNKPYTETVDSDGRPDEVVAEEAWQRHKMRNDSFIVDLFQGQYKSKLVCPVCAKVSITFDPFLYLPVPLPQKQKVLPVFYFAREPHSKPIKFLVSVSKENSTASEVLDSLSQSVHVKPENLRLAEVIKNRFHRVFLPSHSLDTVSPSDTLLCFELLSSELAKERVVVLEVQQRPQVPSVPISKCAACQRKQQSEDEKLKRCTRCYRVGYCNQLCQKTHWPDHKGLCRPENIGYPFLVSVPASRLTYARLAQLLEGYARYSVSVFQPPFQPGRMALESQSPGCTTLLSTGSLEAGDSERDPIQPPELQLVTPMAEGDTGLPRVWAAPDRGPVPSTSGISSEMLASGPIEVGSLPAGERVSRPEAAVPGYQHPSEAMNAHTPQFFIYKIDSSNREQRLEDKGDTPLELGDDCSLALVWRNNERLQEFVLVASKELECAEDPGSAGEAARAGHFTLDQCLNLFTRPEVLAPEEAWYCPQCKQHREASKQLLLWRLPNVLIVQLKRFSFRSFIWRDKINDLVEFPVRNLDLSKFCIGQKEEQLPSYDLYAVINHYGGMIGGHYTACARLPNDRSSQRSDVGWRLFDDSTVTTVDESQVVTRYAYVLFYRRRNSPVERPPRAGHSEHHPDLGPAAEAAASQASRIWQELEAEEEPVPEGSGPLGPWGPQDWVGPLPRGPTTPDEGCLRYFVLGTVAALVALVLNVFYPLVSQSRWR
Procedure, shortened: (§1)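 Each value is an average log2 ratio of fragment to vehicle, tested by unpaired t-test. The underlying Spectronaut label-free quantities were global-median-normalised, and only proteins with ≥2 unique peptides were included. Triplicate HEK293T lysate samples (495 µg) were exposed to fragment at 200 µM or vehicle for 3 h, then to Biotin-Ahx-Ub-VS at 0.5 µM final for 1 h, before NeutrAvidin enrichment of labelled DUBs, LysC and trypsin digestion, and diaPASEF LC-MS/MS.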

USP22 = target: T2, USP22 (UniProt Q9UPT9)
T2 sequence (whole entry): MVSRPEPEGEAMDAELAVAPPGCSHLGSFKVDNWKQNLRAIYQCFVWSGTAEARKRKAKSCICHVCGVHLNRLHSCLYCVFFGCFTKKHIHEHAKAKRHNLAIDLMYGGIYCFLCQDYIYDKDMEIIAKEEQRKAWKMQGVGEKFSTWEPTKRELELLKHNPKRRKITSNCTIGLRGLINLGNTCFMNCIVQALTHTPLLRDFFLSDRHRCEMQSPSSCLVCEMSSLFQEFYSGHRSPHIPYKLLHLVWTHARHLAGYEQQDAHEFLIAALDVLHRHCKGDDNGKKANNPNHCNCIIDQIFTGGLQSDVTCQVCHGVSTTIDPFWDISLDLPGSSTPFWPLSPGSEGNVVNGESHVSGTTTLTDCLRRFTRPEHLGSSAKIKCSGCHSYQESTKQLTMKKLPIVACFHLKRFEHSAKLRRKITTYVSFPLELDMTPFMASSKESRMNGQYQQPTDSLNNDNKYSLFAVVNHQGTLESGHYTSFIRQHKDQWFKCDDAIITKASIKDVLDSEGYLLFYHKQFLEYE
Procedure, shortened: as §1

USP24 = USP24 (UniProt Q9UPU5)
USP24, sequence (Q9UPU5 whole entry): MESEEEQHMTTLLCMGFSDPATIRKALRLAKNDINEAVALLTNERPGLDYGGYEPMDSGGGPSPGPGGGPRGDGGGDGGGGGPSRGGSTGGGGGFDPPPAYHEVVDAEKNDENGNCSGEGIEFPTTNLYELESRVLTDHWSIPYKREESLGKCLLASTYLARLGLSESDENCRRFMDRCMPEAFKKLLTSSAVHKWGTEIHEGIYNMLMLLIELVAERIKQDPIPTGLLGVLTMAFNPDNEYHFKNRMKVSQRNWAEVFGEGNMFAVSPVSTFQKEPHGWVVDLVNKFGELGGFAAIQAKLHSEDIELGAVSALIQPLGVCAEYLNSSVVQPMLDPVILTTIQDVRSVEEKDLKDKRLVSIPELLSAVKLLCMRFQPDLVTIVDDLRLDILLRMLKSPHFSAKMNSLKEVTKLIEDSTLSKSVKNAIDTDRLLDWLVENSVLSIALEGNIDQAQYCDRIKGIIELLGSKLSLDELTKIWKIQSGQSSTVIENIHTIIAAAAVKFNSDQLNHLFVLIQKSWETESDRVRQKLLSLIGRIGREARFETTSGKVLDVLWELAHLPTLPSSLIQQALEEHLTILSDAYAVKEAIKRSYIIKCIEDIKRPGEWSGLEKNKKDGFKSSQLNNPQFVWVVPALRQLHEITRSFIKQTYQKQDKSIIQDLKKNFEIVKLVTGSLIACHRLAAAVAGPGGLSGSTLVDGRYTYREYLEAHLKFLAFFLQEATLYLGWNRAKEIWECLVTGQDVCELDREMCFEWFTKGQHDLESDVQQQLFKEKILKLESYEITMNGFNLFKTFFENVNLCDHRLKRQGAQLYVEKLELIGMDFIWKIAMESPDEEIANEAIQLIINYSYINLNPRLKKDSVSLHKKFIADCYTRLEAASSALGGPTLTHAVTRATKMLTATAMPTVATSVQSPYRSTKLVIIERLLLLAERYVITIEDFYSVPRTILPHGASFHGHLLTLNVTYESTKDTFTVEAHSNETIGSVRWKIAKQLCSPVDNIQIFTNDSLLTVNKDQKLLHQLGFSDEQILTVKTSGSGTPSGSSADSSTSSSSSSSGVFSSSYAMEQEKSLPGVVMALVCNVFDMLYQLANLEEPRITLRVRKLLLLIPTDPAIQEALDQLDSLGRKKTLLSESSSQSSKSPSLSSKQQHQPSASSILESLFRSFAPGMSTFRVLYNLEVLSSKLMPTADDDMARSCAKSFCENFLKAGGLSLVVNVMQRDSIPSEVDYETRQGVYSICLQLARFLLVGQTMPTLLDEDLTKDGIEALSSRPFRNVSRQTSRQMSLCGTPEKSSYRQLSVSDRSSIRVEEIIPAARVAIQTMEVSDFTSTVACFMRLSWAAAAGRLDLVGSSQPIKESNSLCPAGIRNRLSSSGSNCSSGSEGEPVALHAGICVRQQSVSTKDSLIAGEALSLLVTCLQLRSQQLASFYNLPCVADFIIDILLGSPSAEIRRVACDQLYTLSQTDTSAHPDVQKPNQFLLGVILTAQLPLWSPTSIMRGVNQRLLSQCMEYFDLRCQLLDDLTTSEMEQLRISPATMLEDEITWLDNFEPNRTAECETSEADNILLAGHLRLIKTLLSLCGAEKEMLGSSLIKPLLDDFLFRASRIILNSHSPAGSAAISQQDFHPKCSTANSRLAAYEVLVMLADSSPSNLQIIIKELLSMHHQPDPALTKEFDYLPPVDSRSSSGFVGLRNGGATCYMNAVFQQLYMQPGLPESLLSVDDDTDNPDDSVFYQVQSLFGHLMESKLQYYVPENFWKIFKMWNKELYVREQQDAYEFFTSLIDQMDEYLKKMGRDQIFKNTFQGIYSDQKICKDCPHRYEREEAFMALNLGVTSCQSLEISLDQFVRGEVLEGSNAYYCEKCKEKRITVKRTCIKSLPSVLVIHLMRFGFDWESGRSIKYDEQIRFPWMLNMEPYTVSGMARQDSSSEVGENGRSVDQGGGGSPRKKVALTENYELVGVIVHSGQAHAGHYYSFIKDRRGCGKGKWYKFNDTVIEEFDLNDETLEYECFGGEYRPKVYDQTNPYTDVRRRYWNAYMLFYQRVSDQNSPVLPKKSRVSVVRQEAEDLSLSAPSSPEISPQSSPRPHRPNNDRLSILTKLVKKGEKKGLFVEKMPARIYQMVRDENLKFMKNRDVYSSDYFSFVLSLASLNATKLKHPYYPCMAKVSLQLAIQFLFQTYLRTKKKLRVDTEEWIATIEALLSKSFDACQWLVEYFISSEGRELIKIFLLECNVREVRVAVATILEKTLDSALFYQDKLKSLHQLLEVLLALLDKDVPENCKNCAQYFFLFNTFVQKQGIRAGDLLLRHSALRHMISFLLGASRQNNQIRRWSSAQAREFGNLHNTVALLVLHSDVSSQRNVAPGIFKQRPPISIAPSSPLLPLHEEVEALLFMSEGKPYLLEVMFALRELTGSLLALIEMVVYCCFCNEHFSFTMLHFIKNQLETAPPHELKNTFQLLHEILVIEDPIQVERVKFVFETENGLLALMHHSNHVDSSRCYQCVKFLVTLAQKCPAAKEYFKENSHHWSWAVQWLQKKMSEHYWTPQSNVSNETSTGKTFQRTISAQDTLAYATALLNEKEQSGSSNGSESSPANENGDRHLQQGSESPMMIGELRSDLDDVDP
Procedure, shortened: as §1

USP25 = target: T3, USP25 (UniProt Q9UHP3)
T3 sequence (whole entry): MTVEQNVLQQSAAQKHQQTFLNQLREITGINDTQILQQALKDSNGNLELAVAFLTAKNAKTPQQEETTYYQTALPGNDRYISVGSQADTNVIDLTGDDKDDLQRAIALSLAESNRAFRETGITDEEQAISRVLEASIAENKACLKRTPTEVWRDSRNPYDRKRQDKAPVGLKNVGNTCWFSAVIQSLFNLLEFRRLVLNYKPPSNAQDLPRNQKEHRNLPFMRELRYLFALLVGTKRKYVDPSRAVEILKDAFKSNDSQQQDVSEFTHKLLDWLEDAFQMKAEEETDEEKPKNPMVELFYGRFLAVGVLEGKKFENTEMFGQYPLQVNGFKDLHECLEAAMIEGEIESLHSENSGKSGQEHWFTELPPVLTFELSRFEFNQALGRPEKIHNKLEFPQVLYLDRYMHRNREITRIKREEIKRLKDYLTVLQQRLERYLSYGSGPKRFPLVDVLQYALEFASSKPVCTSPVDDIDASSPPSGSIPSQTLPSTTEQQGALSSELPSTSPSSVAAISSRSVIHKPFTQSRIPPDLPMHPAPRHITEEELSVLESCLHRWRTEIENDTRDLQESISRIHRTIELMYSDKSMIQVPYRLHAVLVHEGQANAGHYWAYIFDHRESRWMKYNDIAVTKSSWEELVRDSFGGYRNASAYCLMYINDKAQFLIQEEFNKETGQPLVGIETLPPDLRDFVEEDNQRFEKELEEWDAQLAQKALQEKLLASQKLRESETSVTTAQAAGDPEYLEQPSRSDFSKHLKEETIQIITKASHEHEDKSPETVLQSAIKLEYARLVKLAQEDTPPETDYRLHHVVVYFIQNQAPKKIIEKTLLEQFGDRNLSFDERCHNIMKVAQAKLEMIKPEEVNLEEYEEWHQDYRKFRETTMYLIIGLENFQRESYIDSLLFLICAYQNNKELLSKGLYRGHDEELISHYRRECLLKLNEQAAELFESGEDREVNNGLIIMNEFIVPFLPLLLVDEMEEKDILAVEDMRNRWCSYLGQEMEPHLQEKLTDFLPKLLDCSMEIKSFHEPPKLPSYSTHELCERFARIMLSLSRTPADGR
Procedure, shortened: as §1

USP28 = target: T4, USP28 (UniProt Q96RU2)
T4 sequence (whole entry): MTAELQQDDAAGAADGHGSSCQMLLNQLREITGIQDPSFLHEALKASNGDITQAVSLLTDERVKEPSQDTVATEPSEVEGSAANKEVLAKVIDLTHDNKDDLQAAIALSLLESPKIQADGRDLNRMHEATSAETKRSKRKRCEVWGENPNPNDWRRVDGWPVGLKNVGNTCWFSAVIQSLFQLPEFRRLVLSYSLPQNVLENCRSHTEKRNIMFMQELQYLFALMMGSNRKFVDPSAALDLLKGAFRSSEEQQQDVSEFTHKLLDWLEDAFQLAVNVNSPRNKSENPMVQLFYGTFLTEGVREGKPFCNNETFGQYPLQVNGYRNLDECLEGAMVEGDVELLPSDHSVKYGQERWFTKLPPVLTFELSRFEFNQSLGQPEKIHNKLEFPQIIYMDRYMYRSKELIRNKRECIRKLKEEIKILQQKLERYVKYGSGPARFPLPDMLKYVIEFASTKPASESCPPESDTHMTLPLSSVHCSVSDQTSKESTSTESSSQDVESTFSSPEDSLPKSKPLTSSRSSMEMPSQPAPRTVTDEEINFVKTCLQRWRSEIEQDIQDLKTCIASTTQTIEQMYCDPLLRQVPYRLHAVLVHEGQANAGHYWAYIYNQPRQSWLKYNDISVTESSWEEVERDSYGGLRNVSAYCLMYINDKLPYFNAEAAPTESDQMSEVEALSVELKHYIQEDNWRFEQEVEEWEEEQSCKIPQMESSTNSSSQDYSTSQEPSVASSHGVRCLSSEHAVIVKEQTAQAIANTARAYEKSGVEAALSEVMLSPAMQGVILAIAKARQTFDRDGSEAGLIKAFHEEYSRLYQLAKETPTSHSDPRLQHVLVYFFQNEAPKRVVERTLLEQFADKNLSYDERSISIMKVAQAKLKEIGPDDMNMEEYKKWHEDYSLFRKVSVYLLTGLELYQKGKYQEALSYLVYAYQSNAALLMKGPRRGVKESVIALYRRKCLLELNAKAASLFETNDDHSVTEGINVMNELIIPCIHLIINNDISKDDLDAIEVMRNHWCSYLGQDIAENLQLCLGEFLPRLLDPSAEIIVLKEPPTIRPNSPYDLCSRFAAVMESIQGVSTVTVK
Procedure, shortened: as §1

Measured: log2 ratio of Biotin-Ahx-Ub-VS probe labelling

CN(Cc1nc2ccccc2[nH]1)C(=O)CCl.Cl
inactive: USP19 -0.0932 | USP22 0.243 | USP24 -0.721 | USP25 0.0889 | USP28 -0.218
